# Assay results reported in the OligoGym collection.
# Biological target: ARHGAP5
# Experiment: pooled miR-30 sensor sort-seq; sequence = guide strand
# Conditions: shRNA
# Further: reference of the scale not given here.
row,Sequence,sensor-assay potency score (higher = more potent)
1,TTTTATTTCATTATGGACCATA,-0.301
2,TTTTTGTCCAAATCCAGCCTGT,-0.169
3,TTGCACAACATTATCAACTCAC,0.731
4,TTATGTTGCTGACTAACCCTGT,0.477
5,TTCTACAACAAATTTCATGTTT,-0.238
6,TAATTGTGGTTGTATCAGCTGA,-0.356
7,TTTCTTAACAATTTCTTTCAAG,-0.634
8,TGAAGTATACTACTGAACCCTG,-0.25
9,TCAAATAACAAAATCAGCCAGA,-0.237
10,TAGATTGATATTATGATCTTGA,1.05
11,TTTGAATATTGTCTTGGTCAGT,-0.551
12,TTTCTTTCAAACAACATCCCAA,0.179
13,TACAAGACCATCATAGATCTTT,0.493
14,TTTATGTTGCTGACTAACCCTG,-0.695
15,TAAGGTTGCATGCAGCAGCAGC,-0.593
16,TTTAGCCACAAGCATGTCCTTG,-0.792
17,TAGTAGACAGAAACTCTCGATT,-0.0895
18,TAAACCTCTCCAGTCATGCTTA,-0.431
19,TTCTACACTATACTAAATGTGT,-0.488
20,ATGATCTTGATCAAACTGCTTT,-0.663
21,TTTAGTTATCTACACCGACTGC,-0.686
22,TAGTAGTAGACAGAAACTCTCG,0.344
23,TTCTATAGTATGACTTGGCTTT,0.162
24,TTGCTTTTTGTCCAAATCCAGC,-1.64

# Biological target: ARHGEF15
# Experiment: as above
# Conditions: shRNA
row,Sequence,sensor-assay potency score (higher = more potent)
1,TGATCTTGCTGACAGCACCCAG,-1.42
2,TTGGAGTAGTCGGTGGGTGGGG,-0.515
3,TATTCTGAGGAGCTTCATCAGG,-0.865
4,TTGCTAGAAACCGCTCGCTGAC,-1.26
5,TTGCTGGAGGAGTATTCTGAGG,-1.94
6,TTGCACAGCCGGAAGCTCCTGC,-0.0952
7,TAACTCAGTCAGCTCTCCCTGG,-0.77
8,TAGGATGTGAGGACAACGGCAG,0.25
9,ACATAATCCACATACACCGAGA,-1.37
10,TTGTGGAGAGGAGCCATTGTGG,-1.62
11,TTTCGGGGTAGTTCTTGTGGAG,-0.734
12,TTGCGCTCAGCAGTGGAGCGGT,-0.34

# Biological target: ARIH1
# Experiment: as above
# Conditions: shRNA
row,Sequence,sensor-assay potency score (higher = more potent)
1,TAGCGGTTACAGTTGTACCAGG,-0.854
2,TTGGACTTTAACAACATGGTGG,0.0155
3,TTACAGTAGAACAGGTACCTCT,-0.0917
